PubChem BioAssay AID1159580 (chemical genetic matrix, 2015)
Several values for one entry are separate records, joined by “and”; a condition that tells them apart may be missing. Equal entries are not always repeated. Out of some 5,500 compounds screened, about 2,000 (36%) were called active. About 18% were inconclusive and are not listed. Cut-off read from the data, not from the text of the source: active = normalized growth mostly below about 0.91 (no sharp cut-off); inconclusive = no clear call, values can overlap the other calls; inactive = mostly above about 0.92. The list shows a part of the results.

Test: chemical genetic growth profiling, strain panel (AID 1159580);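 note: tested at 20 µM; growth read once vehicle control cultures reached saturation at 30 °C; 1 = growth at the plate median or of vehicle wells; lower values mean less growth of the strain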
Conditions: S. cerevisiae deletion strains, growth OD

Measured: normalized growth

O=c1[nH]cc(F)c(=O)[nH]1
active: locus YKL009W, strain mrt4, hits give low values 0.862 | locus YKL160W, strain elf1, hits give low values 0.671 | locus YKL190W, strain CNB1, hits give low values 0.858 | locus YKR001C, strain vps1, hits give low values 0.471 | locus YKR026C, strain gcn3, hits give low values 0.83 | locus YLL001W, strain dnm1, hits give low values 0.456 | locus YLL026W, hits give low values 0.588 | locus YLL041C, strain sdh2, hits give low values 0.849 | locus YLR027C, strain aat2, hits give low values 0.537 | locus YLR039C, strain RIC1, hits give low values 0.601 | locus YLR058C, strain SHM2, hits give low values 0.746 | locus YLR113W, strain HOG1, hits give low values 0.772 | locus YLR221C, strain rsa3, hits give low values 0.411 | locus YLR258W, strain gsy2, hits give low values 0.542 | locus YLR262C, strain YPT6 (second series), hits give low values 0.63 | locus YLR268W, strain sec22, hits give low values 0.726 | locus YLR320W, strain mms22, hits give low values 0.509 | locus YLR342W, strain FKS1 (second series), hits give low values 0.743 | locus YLR342W, strain FKS1, hits give low values 0.807 | locus YLR357W, strain rsc2, hits give low values 0.775 | locus YLR370C, strain arc18, hits give low values 0.562 | locus YLR371W, strain rom2, hits give low values 0.867 | locus YLR384C, strain iki3, hits give low values 0.809 | locus YLR418C, strain cdc73, hits give low values 0.819 | locus YML016C, strain PPZ1, hits give low values 0.864 | locus YML032C, strain rad52, hits give low values 0.642 | locus YML120C, strain ndi1, hits give low values 0.464 | locus YML124C, strain tub3, hits give low values 0.914 | locus YMR058W, strain fet3, hits give low values 0.562 | locus YMR125W, strain sto1, hits give low values 1.12 [resistant] | locus YMR129W, hits give low values 0.701 | locus YMR223W, strain ubp8, hits give low values 0.613 | locus YMR231W, strain pep5, hits give low values 0.793 | locus YNL067W, strain RPL9B, hits give low values 0.84 | locus YNL071W, strain lat1, hits give low values 0.698
inactive: locus YKL068W, hits give low values 0.995 | locus YKL085W, strain MDH1 (second series), hits give low values 0.965 | locus YKL085W, strain MDH1, hits give low values 0.965 | locus YKR091W, strain srl3, hits give low values 1.01 | locus YLR102C, strain apc9, hits give low values 0.943 | locus YLR262C, strain YPT6, hits give low values 0.647 | locus YLR330W, strain CHS5, hits give low values 0.966 | locus YMR078C, strain ctf18, hits give low values 0.994 | locus YMR205C, strain PFK2, hits give low values 0.919 | locus YMR263W, strain SAP30, hits give low values 0.957 and 1.01 | locus YMR307W, strain GAS1, hits give low values 0.901 and 0.99
